The subject of this experiment is Plasmodium falciparum NF54. Description: growth inhibition relative to untreated control; higher = more inhibition. To be noted: 72 h. Put shortly:
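Growth inhibition was measured by SYBR Green fluorescence, normalised to untreated wells and corrected for background from uninfected erythrocytes. The parasites were P. falciparum NF54 ring stages (1% hematocrit, 1% parasitemia) exposed to single 5 μM or 1 μM doses of test compounds for 72 h at 37 °C, in either minimal RPMI or minimal RPMI containing 2.2 μM folate, 7.3 μM pABA, 7.3 μM pHBA, 111 μM tyrosine, 90 μM phenylalanine and tryptophan.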

Where [1] appears, read: 1 µM, MM + chorismate end-products (CM screening medium).
Where [2] appears, read: 5 µM, MM + chorismate end-products (CM screening medium).

`O=C(Nc1ccc2c(c1)B(O)OC2)c1ccccc1C(F)(F)F`: the growth inhibition reads like this: under setting [1], 69.1%; (1 µM, minimal medium (MM)) 67.8%; under setting [2], 74.6%; (5 µM, minimal medium (MM)) 87%.

As for `CC(=O)NCC1CN(c2ccc(-c3ccc(CNCc4cn[nH]n4)cc3)c(F)c2)C(=O)O1` (stereo not drawn), the growth inhibition under setting [1] amounted to 4.9%; the growth inhibition (1 µM, minimal medium (MM)) was under 0%; the growth inhibition under setting [2] was found to be 34.6%; the growth inhibition (5 µM, minimal medium (MM)) was under 0%.

On to `CCC(NC(=O)c1ccccc1NC(=O)c1ccc(C)cc1)C(=O)OC` (stereo not drawn), for which the growth inhibition came out at 97.3% under setting [1]; 96.2% (1 µM, minimal medium (MM)); 97.1% under setting [2]; 91.3% (5 µM, minimal medium (MM)).

Turning to `COc1ccc(-c2cnc3ccc(NCc4ccc(S(N)(=O)=O)cc4)nn23)cn1`, the growth inhibition is, setting by setting: under setting [1], 73.3%; (1 µM, minimal medium (MM)) 77.2%; under setting [2], 95.9%; (5 µM, minimal medium (MM)) 92.1%.

Turning to `CCCCc1ccc(NC(=O)Nc2ccc(O[C@H]3CCCC[C@@H]3N(C)c3ccccc3)c(F)c2)cc1`, the growth inhibition by setting is: under setting [1], 17.3%; (1 µM, minimal medium (MM)) under 0%; under setting [2], 98.1%; (5 µM, minimal medium (MM)) 85.4%.

For `CNC(=O)c1cc(S(=O)(=O)N2CCN(c3ccccn3)CC2)cs1`, the growth inhibition under setting [1] was 98.3%; the growth inhibition (1 µM, minimal medium (MM)) came out at 96.6%; the growth inhibition under setting [2] came out at 90.2%; the growth inhibition (5 µM, minimal medium (MM)) came out at 90.9%.

On to `N#Cc1ccc(-c2ccc(OCC(N)=O)cc2)cc1`, for which the growth inhibition is under 0% under setting [1]; 6.45% (1 µM, minimal medium (MM)); under 0% under setting [2]; under 0% (5 µM, minimal medium (MM)).

`COc1ccc(CN2CCOc3ccc(C(C)(O)CN(C)C)cc3C2)cc1C` (stereo not drawn): the growth inhibition was found to be 78.6% under setting [1]; 75% (1 µM, minimal medium (MM)); 66.7% under setting [2]; 21.7% (5 µM, minimal medium (MM)).

In the case of `Cc1nn(C)cc1C(C)Nc1nncc(-c2ccc(C(F)(F)F)cc2)n1` (stereo not drawn), the growth inhibition amounted to 94.7% under setting [1]; 97.4% (1 µM, minimal medium (MM)); 99.9% under setting [2]; 91.7% (5 µM, minimal medium (MM)).

For the compound `CNC(=O)CNc1nc(-c2ccccn2)nc2scc(-c3ccccc3)c12`, the growth inhibition amounted to 8.9% under setting [1]; 9.62% (1 µM, minimal medium (MM)); 61.2% under setting [2]; 37.3% (5 µM, minimal medium (MM)).

`Cc1ccccc1C(=O)N1N=C(Nc2ccccc2)SC1(C)C`: the growth inhibition was 49.8% under setting [1]; 9.58% (1 µM, minimal medium (MM)); under 0% under setting [2]; 5.01% (5 µM, minimal medium (MM)).

`CCN(CC)C(=O)N1CCN(C)CC1`: the growth inhibition runs as follows: under setting [1], 31.7%; (1 µM, minimal medium (MM)) 2.45%; under setting [2], under 0%; (5 µM, minimal medium (MM)) under 0%.

The values are drawn from the supplement of paper PMC6763611.
